In ChEMBL document CHEMBL3988442, “University of Dundee, Small-Polar-MMV Screening Library” (2021):
Hit rate of the full screen: of about 69,000 compounds, about 1,000 (1.4%) showed an effect of 50% or more. Only a selection was taken, and strong results are over-represented in it overall.

Test system: Leishmania donovani
Test: Leishmania intramacrophage assay
Assay type: functional, organism-based
Set-up: scale not given: in the data most compounds retested in dose-response had high values

CCc1ccc(C(=O)N2CCCC2c2c(C)nn(C)c2OC)o1 (centres undefined)
Percent Effect (30.3 µM, […]): 16.94%

O=C(c1ccccn1)N1C[C@@H]2CC[C@H](C1)N(C(=O)Cc1cccs1)C2
Percent Effect (30.3 µM, […]): -16.24%

COc1ccc(-c2ccnc3nc(N4CCCCC4)[nH]c(=O)c23)cc1
Percent Effect (30.3 µM, […]): 8.173%

COc1ccccc1-c1ccnc2nc(N3CCCCC3)[nH]c(=O)c12
Percent Effect (30.3 µM, […]): 64.29%

COc1ccc(-c2ccnc3nc(N4CCCC4)[nH]c(=O)c23)cc1OC
Percent Effect (30.3 µM, […]): 26.43%

CCCN1CCCC1Cn1nc(C)cc1C (centres undefined)
Percent Effect (30 µM): 21.44%

O=S(=O)(c1ccccc1Br)N1CCC2(CC1)OCCS2
Percent Effect (30.3 µM, […]): -12.48%

CCCN1CCN(CC(O)c2ccc(OC(F)(F)F)cc2)CC1 (centres undefined)
Percent Effect (30.3 µM, […]): 27.81%

OCCN1CCN(CC(O)c2ccc(OC(F)(F)F)cc2)CC1 (centres undefined)
Percent Effect (30.3 µM, […]): 19.69%

COCCN1CCN(CC(O)c2ccc(OC(F)(F)F)cc2)CC1 (centres undefined)
Percent Effect (30.3 µM, […]): 52.28%

Cc1nc(CCN(C)C(=O)CN2CCCCCC2)no1
Percent Effect (30.3 µM, […]): 28.54%

CC(C)(C)NC(=O)NC(=O)CNc1c(F)cccc1N1CCCC1
Percent Effect (30.3 µM, […]): 14.38%

CCn1nc2c(cc1=O)CN(c1ncnc3ccsc13)CC2
Percent Effect (30.3 µM, […]): 42.12%

CCCn1nc2c(cc1=O)CN(c1ncnc3ccsc13)CC2
Percent Effect (30.3 µM, […]): 56.14%

Cn1nc2c(cc1=O)CN(c1ncnc3ccsc13)CC2
Percent Effect (30.3 µM, […]): 15.92%

Cc1nc([C@@H]2C[C@@H]3CCN(C(=O)c4ccnnc4)C[C@H]3O2)sc1C
Percent Effect (30 µM, 30.03 µM): 6.612%

CCN1C[C@H]2CCN(C(=O)NC3CCCC3)CC[C@H]2S1(=O)=O
Percent Effect (30 µM, 30.03 µM): -4.578%

CNC(=O)C1Cn2ccnc2C2(CCN(Cc3cccc(C)n3)CC2)O1.O=C(O)C(F)(F)F (centres undefined)
Percent Effect (30 µM, 30.03 µM): -9.841%

N#CC1CCCN(c2nc(-c3ccccc3)nc3c2CCNCC3)C1 (centres undefined)
Percent Effect (30 µM, 30.03 µM): 83.36%

NCC1CCCN(c2nc(-c3ccccc3)nc3c2CCNCC3)C1 (centres undefined)
Percent Effect (30.3 µM, […]): 17.41%

NCC1CN(c2nc(-c3ccccc3)nc3c2CCNCC3)CCO1 (centres undefined)
Percent Effect (30 µM, 30.03 µM): 6.18%

CCOCCCNC(=O)c1cc(Br)c2c(c1)OCCO2
Percent Effect (30.3 µM, […]): 32.12%

CCC(C)(C)NC(=O)Cn1nc(C)nc1-c1ccccc1
Percent Effect (30.3 µM, […]): -5.337%

CC1(C)CNC(=O)c2nc(CCN3CCC(O)CC3)[nH]c2C1
Percent Effect (30.3 µM, […]): -12%

O=C1[C@@H]2CN(Cc3cc4ccccc4o3)C[C@]2(C(=O)O)CN1CC1CC1
Percent Effect (30.3 µM, […]): 10.9%

CSCC[C@H](NC(C)=O)c1nc(CCc2ccccc2)n[nH]1
Percent Effect (30.3 µM, […]): 10.23%

NC(=O)c1ccccc1NC(=O)CCN1CCN(CCO)CC1
Percent Effect (30.3 µM, […]): 10.76%

Cc1noc(C)c1CNCc1nn(-c2ccccc2)c2c1CCC2
Percent Effect (30.3 µM, […]): -2.831%

O=C(C(C1CC1)C1CC1)N1CCC(n2ccnn2)CC1
Percent Effect (30.3 µM, […]): 12.14%

CC(Nc1ncnc2c1CCNC2)c1ccc(C(C)(C)C)cc1 (centres undefined)
Percent Effect (30.3 µM, […]): 88.55%

CCN(CCSc1ccccc1)C(=O)c1cn([C@H]2CC[C@@H](N)CC2)nn1
Percent Effect (30.3 µM, […]): 13.68%

CSCCC(O)C(=O)N1CCC(OCc2cccnc2)CC1 (centres undefined)
Percent Effect (30.3 µM, […]): -15.88%

O=C(O)C(F)(F)F.O=C([C@H]1COC[C@H]2CN(CC3CCCC3)C[C@H]21)N1CCOCC1
Percent Effect (30.3 µM, […]): 14.74%

CCOCC1CN(C(=O)Cc2cccs2)Cc2ccnn2C1 (centres undefined)
Percent Effect (30.3 µM, […]): 34.28%

COc1ccc(CN2CC[C@@H](O)[C@@H]2Cc2ccccc2)cc1.O=C(O)C(F)(F)F
Percent Effect (30 µM, 30.03 µM): -18.25%

Cc1csc(CN2CCC[C@]3(C[C@@H](OCC4CC4)CO3)C2)n1.O=C(O)C(F)(F)F
Percent Effect (30.3 µM, […]): 2.266%

O=C(c1ccc(F)c(F)c1)N1CCCCC1c1nc[nH]n1 (centres undefined)
Percent Effect (30.3 µM, […]): -8.926%

CNc1cc(CNC(=O)c2ccccc2)nc(-c2ccncc2)n1
Percent Effect (30 µM, 30.03 µM): 35.29%

CCN(C(=O)c1ccc(-n2ncc(C#N)c2N)cc1)C1CCCC1
Percent Effect (30 µM, 30.03 µM): 36.15%

O=S(=O)(c1ccccc1)N1CCC2(CCCN2Cc2cccc(F)c2)C1 (centres undefined)
Percent Effect (30.3 µM, […]): 61.17%

Cc1cc(Nc2ccccn2)nc(C2CCCN(CCO)C2)n1.O=CO (centres undefined)
Percent Effect (30.3 µM, […]): 32.66%

CN(C)c1ccc(CC(=O)N[C@@H]2CCNC[C@H]2O)cc1
Percent Effect (30 µM, 30.03 µM): -29.81%

O=C(O)C(F)(F)F.O=C([C@H]1CN(CCc2ccccc2)C[C@H]2OCC[C@@H]12)N1CCCO1
Percent Effect (30 µM, 30.03 µM): 22.49%

Cc1cccc(=O)n1CCCNc1ncnc2c1CCNCC2
Percent Effect (30.3 µM, […]): 9.317%

Cc1nc(CNCc2cccc(OC34CCCN(CC3)C4)c2)n[nH]1 (centres undefined)
Percent Effect (30.3 µM, […]): 36.42%

O=S(=O)(c1ccccc1)N1CCC2(CCCN2Cc2ccc(Cl)cc2)C1 (centres undefined)
Percent Effect (30.3 µM, […]): 36.08%

Cc1noc(C)c1-c1cncc(C2CCCN2Cc2cn(C)cn2)n1 (centres undefined)
Percent Effect (30.3 µM, […]): 19.34%

Cc1ccc(-c2cc(CNc3ncnc4c3CCNCC4)no2)cc1
Percent Effect (30.3 µM, […]): 97.6%

CCOCCC(=O)NC(Cc1ccc(C)cc1)c1ccccn1 (centres undefined)
Percent Effect (30.3 µM, […]): 16.59%

CS(=O)(=O)CCNC(=O)N1CC2(CCCC2)c2ccccc21
Percent Effect (30.3 µM, […]): 0.5956%

CN(Cc1ccsc1)C(=O)c1nc(N2CCCCC2)ncc1Cl
Percent Effect (30.3 µM, […]): 60.89%

C1Cc2nc(CCNc3nc(C4CC4)nc4c3CCNCC4)sc2C1
Percent Effect (30.3 µM, […]): 95.48%

Cn1ccnc1SCCNC1CCN(c2nc3ccccc3s2)CC1
Percent Effect (30.3 µM, […]): 43.39%

Cl.NCC(=O)N1CCC(c2ccnc(Nc3cc(C(F)(F)F)ccn3)n2)C1 (centres undefined)
Percent Effect (30.3 µM, […]): 77.96%

COc1ccccc1N1CC(NC(=O)Cn2cc(C)nn2)CC1=O (centres undefined)
Percent Effect (30.3 µM, […]): 4.572%

CS(=O)(=O)NC[C@]12COC[C@H]1CN(CC1CCCC1)C2.O=C(O)C(F)(F)F
Percent Effect (30 µM, 30.03 µM): -6.018%

CS(=O)(=O)NC[C@]12COC[C@H]1CN(CC1CCC1)C2.O=C(O)C(F)(F)F
Percent Effect (30.3 µM, […]): 80.19%

CS(=O)(=O)NC[C@]12COC[C@H]1CN(CCc1ccccc1)C2.O=C(O)C(F)(F)F
Percent Effect (30.3 µM, […]): 17.9%

O=C(Nc1cnccn1)[C@H]1CC[C@@H]2[C@@H](CCN2Cc2ccccn2)O1.O=C(O)C(F)(F)F
Percent Effect (30.3 µM, […]): 28.13%

CC(O)CCN(C)C(=O)Nc1cccc(F)c1 (centres undefined)
Percent Effect (30.3 µM, […]): 1.493%

Cl.Clc1cccnc1OC1CCNCC1
Percent Effect (30.3 µM, […]): 14.95%

Cl.Clc1ccccc1CN1CCc2nc(C3CCNCC3)ncc2C1
Percent Effect (30.3 µM, […]): 3.749%

OC1(CN2CCC(Cc3ncccn3)CC2)CCOCC1
Percent Effect (30.3 µM, […]): 5.693%

c1ccc2ncc(CC3CCNCC3)cc2c1
Percent Effect (30.3 µM, […]): -17.37%

Cl.Cl.c1ccc2c(c1)C(NC1CCCC1)CC21CCNCC1 (centres undefined)
Percent Effect (30.3 µM, […]): 32.48%

Clc1ccccc1C1(c2ccnc(CC3CC3)n2)CCNCC1
Percent Effect (30 µM, 30.03 µM): 93.39%

Cl.Clc1ccccc1CN1CCc2nc(C3CCCNC3)ncc2C1 (centres undefined)
Percent Effect (30.3 µM, […]): 6.249%

Clc1ccccc1C1(c2ccnc(C3CCCC3)n2)CCNCC1
Percent Effect (30.3 µM, […]): 99.4%

Clc1ccccc1C1(c2ccnc(C3CC3)n2)CCNCC1
Percent Effect (30.3 µM, […]): 94.79%

Cn1cc(-c2cnc(N3CCOCC3)nc2)cc1C(=O)N1CCCC1
Percent Effect (30.3 µM, […]): 13.22%

O=C(NCc1ccccc1-n1cccn1)N1CCC(N2CCCC2)C1 (centres undefined)
Percent Effect (30 µM): 13.6%

O=S(=O)(NC1=NCN(CCc2ccccc2)CN1)c1ccc(F)cc1
Percent Effect (30.3 µM, […]): 1.728%

CCc1cc(C(=O)N2CCC(C3CCN(c4ncccn4)CC3)C2)on1 (centres undefined)
Percent Effect (30.3 µM, […]): 4.034%

Cc1nc(NCCc2ccccc2)cc(C(=O)N2CCOCC2)n1
Percent Effect (30.3 µM, […]): 21.35%

CCn1c(-c2ccccc2)nn(CC(=O)NCCc2c[nH]cn2)c1=O
Percent Effect (30.3 µM, […]): 22.36%

Cc1cc(=O)c(C(=O)N(C)Cc2ccc(Cl)c(F)c2)c[nH]1
Percent Effect (30.3 µM, […]): 24.44%

Cc1cnn(C2CCCN(C(=O)c3cn4ccccc4n3)C2)c1 (centres undefined)
Percent Effect (30 µM): -3.479%

CCNC(=O)CN1CCN(Cc2nc3c(F)cccc3n2CC)CC1
Percent Effect (30 µM): 25.75%

Cn1cc(CCCN2CCN(Cc3cccc(O)c3)CC2)cn1
Percent Effect (30.3 µM, […]): 7.791%

Cc1nc(C)c(C)c(NCc2cnn3cccnc23)n1
Percent Effect (30.3 µM, […]): 15.17%

Cc1ccc(O)c(CNc2cccc(CN3CCSCC3)c2)n1
Percent Effect (30.3 µM, […]): 6.923%

Cc1nc(CN2C(=O)CCC23CCN(Cc2cccn2C)CC3)cs1.O=C(O)C(F)(F)F.O=C(O)C(F)(F)F
Percent Effect (30.3 µM, […]): 2.496%

N#CCCN(CC1CCOC1)Cn1ccc(-c2ccccc2)n1 (centres undefined)
Percent Effect (30.3 µM, […]): 16.63%

COc1ccncc1NC(=O)c1[nH]nc(C(C)C)c1Br
Percent Effect (30.3 µM, […]): 16.78%

CC(C)c1n[nH]c(C(=O)NC(C)c2ccncc2)c1Br (centres undefined)
Percent Effect (30 µM): 13.54%

CC(C)c1n[nH]c(C(=O)Nc2ccncc2)c1Br
Percent Effect (30 µM, 30.03 µM): 62.71%

NC1CCCCN(Cc2cc(-c3ccccc3OC(F)(F)F)no2)C1 (centres undefined)
Percent Effect (30.3 µM, […]): 99.07%

N[C@@H]1CCN(Cc2cc(-c3ccccc3OC(F)(F)F)no2)C[C@H]1O
Percent Effect (30.3 µM, […]): 12.53%

OC1COCCN(Cc2cc(-c3ccccc3OC(F)(F)F)no2)C1 (centres undefined)
Percent Effect (30.3 µM, […]): -21.47%

COc1ccc(C)cc1CN1CCC(c2cc3ncccc3cn2)CC1.Cl
Percent Effect (30.3 µM, […]): 41.3%

CS(=O)(=O)N1CCC(C(=O)Nc2nnc(C(F)(F)F)[nH]2)CC1
Percent Effect (30.3 µM, […]): 1.048%

COC[C@@H]1CCCN1C(=O)c1cc(-c2ccc(OC)cc2)n[nH]1
Percent Effect (30.3 µM, […]): 15.18%

Cc1nnc(CN(C)S(=O)(=O)c2ccc(Br)cc2Cl)n1C
Percent Effect (30.3 µM, […]): 25.06%

CN1CCC(N(Cc2ccco2)S(=O)(=O)c2cc(Br)ccc2Br)CC1
Percent Effect (30.3 µM, […]): 95.6%

O=c1cc(CN(Cc2ccco2)C2CC2)nc2ccc(Br)cn12
Percent Effect (30.3 µM, […]): 12.01%

CN(Cc1nnc2n1CCC2)S(=O)(=O)c1cc(Br)ccc1Br
Percent Effect (30.3 µM, […]): 22.5%

CN1CCC(N(Cc2ccco2)S(=O)(=O)c2ccc(Cl)cc2)CC1
Percent Effect (30.3 µM, […]): 24.1%

CN1CCC(N(Cc2ccco2)S(=O)(=O)c2ccc(Br)cc2Cl)CC1
Percent Effect (30.3 µM, […]): 87.02%

Cc1ccc(NCCCNC(=O)C2CCCN(Cc3ccco3)C2)nc1 (centres undefined)
Percent Effect (30.3 µM, […]): -17.24%
